From PubChem BioAssay AID463173 (ICCB-Longwood Screening Facility, Harvard Medical School, 2010) come the findings set out here.

Among all 52,000 compounds or so, about 4,300 (8.3%) were called active. Only a selection was taken, and actives are over-represented in it overall. Values without a mark were called inactive. Cut-off read from the data, not from the text of the source: active = survival mostly below about 52% (no sharp cut-off); inactive = mostly above about 56%.

This experiment relates to DeltatarO mutant. The experiment is described as follows: S. aureus survival, RN4220 and DeltatarO strains – OD600, teichoic acid synthesis inhibitors, primary screen (AID 463173). The settings on record: S. aureus RN4220 wild type/DeltatarO growth, OD600, 18 h, active compounds read low, concentration not given here.
Take `COc1cccc(/C=C/c2nc3ccccc3c(=O)n2-c2ccc(Cl)cc2)c1OC`: the survival was 88%.

`CCc1ccc(-n2nc(C)c3c2NC(=O)CSC3c2ccc(OC)cc2OC)cc1` (centres undefined): the survival is 60%.

Take `CSc1ccc(CN2CCN(C(=O)COc3cccc(C)c3)CC2)cc1`: the survival was 84%.

As to `Cc1cccc(CSc2nc3c(cc2C#N)CN(C)CC3)c1`, the survival is 101%.

For `O=C1/C(=C\c2cc3c(cc2Cl)OCO3)N2CCC1CC2`, the survival was 87%.

Turning to `Cc1oc(-c2ccccc2Cl)nc1CN1C(=O)CN=C(c2ccccc2)c2cc(Cl)ccc21`, the survival was 77%.

Take `O=c1cccc2n1CC1CC2CN(c2ncnc3c2cnn3-c2ccc(Cl)cc2)C1` (centres undefined): the survival is 52%.

Take `O=C(CN1C(=O)CN=C(c2ccccc2)c2ccccc21)Nc1cccc(C(F)(F)F)c1`: the survival was 57%.

On to `COc1ccc(C2(CN)CCOCC2)cc1`, for which the survival was 88%.

In the case of `CC(C)(C)c1ccc(C(=O)Nc2ccc(Cl)cc2C(=O)c2ccccc2)cc1`, the survival was 6% (active).

`Cc1ccccc1-n1c(/C=C/c2ccccc2F)nc2ccccc2c1=O`: the survival is 5% (active).

For `CCOC(=O)C1=C(C)OC(N)=C(C#N)C12C(=O)N1c3c(cccc32)C(C)CC1(C)C` (centres undefined), the survival is 51%.

As to `O=C(COc1ccc2ccccc2c1)N1CCN(Cc2ccncc2)CC1`, the survival is 67%.

On to `Nc1c(C(=O)Nc2ccc(Cl)cc2)sc2nc3c(cc12)N1CCC3CC1`, for which the survival was 55%.

Take `COc1ccc(C(c2c(O)c3ccccc3oc2=O)c2c(C)n(C)n(-c3ccccc3)c2=O)cc1` (centres undefined): the survival is 57%.

Regarding `CCCC1=Nc2cc(C(=O)NCCCN(CC)CC)ccc2Sc2ccccc21`, the survival is 138%.

In the case of `Cc1cccc(-n2c(/C=C/c3cccc4ccccc34)nc3ccccc3c2=O)c1`, the survival is 94%.

`N#Cc1cccc(NC(=O)CSc2nc3c(cc2C#N)N2CCC3CC2)c1`: the survival was 88%.

Regarding `O=C1CC(=O)N(C2CCCCC2)C(=O)N1`, the survival is 77%.

Turning to `N#Cc1cc2c(nc1SCC(=O)Nc1cccc(C(F)(F)F)c1)C1CCN2CC1`, the survival was 4% (active).

In the case of `O=C1CC(c2cccnc2)Nc2ccc3ccccc3c21` (centres undefined), the survival is 86%.

`CC(=O)N(C1=NCCCS1)c1ccc(C)cc1`: the survival was 99%.

Consider `CCN(CC)c1ccc(C=C(C#N)C#N)cc1`, for which the survival was 91%.

Take `CN1C(=O)C(Cc2cccs2)C(=O)N(C)C1=O`: the survival is 80%.

In the case of `CC(C)n1cc(C(=O)N(C2CC2)C(C(=O)NC2CCCC2)c2ccccc2)cn1` (centres undefined), the survival was 101%.

Turning to `COc1cccc(C2SCC(=O)Nc3c2c(C)nn3-c2ccc(C)c(Cl)c2)c1OC` (centres undefined), the survival was 55%.

For `COc1cccc(-n2c(/C=C/c3cccc(C)c3)nc3ccccc3c2=O)c1`, the survival was 0% (active).

As for `O=C1NC(=S)NC(=O)C1C1CCCCC1`, the survival was 74%.

Take `CCOC(=O)c1ccc(NC(=O)c2sc3nc4c(cc3c2N)N2CCC4CC2)cc1`: the survival was 68%.

With `CN1CCN(c2oc(-c3ccc(COc4ccccc4)o3)nc2C#N)CC1`, the survival is 41% (active).

Turning to `COc1ccc(OC)c(NC(=O)Cn2cc(C(=O)c3ccccc3)c3ccccc32)c1`, the survival is 59%.

Take `CCc1cccc(NC(=O)CN2C(=O)CN=C(c3ccccc3F)c3cc(Cl)ccc32)c1`: the survival is 94%.

Consider `O=c1c2ccccc2nc(/C=C\c2ccccc2F)n1-c1ccc(O)cc1`, for which the survival was 67%.

In the case of `CCOC(=O)c1ccc(NC(=O)CSc2nc3c(cc2C#N)N2CCC3CC2)cc1`, the survival was 76%.

Consider `COc1cc(C(c2c(O)c3ccccc3oc2=O)c2c(C)n(C)n(-c3ccccc3)c2=O)ccc1O` (centres undefined), for which the survival is 53%.

Consider `Cc1cccc(C)c1OCC(=O)Nc1ccc(Cl)cc1C(=O)c1ccccc1`, for which the survival is 17% (active).

For the compound `CCCC12CN3CC(C)(CN(C1)C3c1c(C)[nH]c(=O)[nH]c1=O)C2=O` (centres undefined), the survival was 81%.

Consider `CSc1ccc(/C=C/c2nc3ccccc3c(=O)n2-c2cccc(Cl)c2C)cc1`, for which the survival was 80%.

Regarding `CN1C(=O)C(Cc2nc3ccccc3c(=O)n2-c2ccccc2)c2ccccc21` (centres undefined), the survival is 85%.

Consider `CC(C)OC12Oc3ccccc3C=C1N1CCC2CC1` (centres undefined), for which the survival is 80%.

Consider `COc1ccc(CN2CCN(C(=O)COc3ccccc3)CC2)c(OC)c1`, for which the survival was 184%.

Turning to `COc1ccc(NC(=O)CN2C(=O)CN=C(c3ccccc3)c3ccccc32)c(OC)c1`, the survival was 99%.

For the compound `CCCC1=Nc2cc(C(=O)NC3CCC(C)CC3)ccc2Sc2ccccc21` (centres undefined), the survival is 39% (active).

Consider `Cc1ccc(-n2c(/C=C\c3ccc(F)cc3)nc3ccccc3c2=O)cc1Cl`, for which the survival was 90%.

Turning to `CN1CCc2cc3c(c4c2C1Cc1ccccc1-4)OCO3` (centres undefined), the survival was 12% (active).

`Cc1ccc(NC(=O)CN2C(=O)CN=C(c3ccccc3)c3ccccc32)cc1Cl`: the survival is 122%.

With `Cc1cccc(-n2c(-c3ccco3)nc3ccccc3c2=O)c1`, the survival was 94%.

Regarding `Cc1ccc(NC(=O)N(Cc2ccc3c(c2)OCO3)C2CCN(Cc3ccccc3)CC2)cc1C`, the survival is 17% (active).

For `CCc1ccc(OCC(=O)N2CCN(CCc3ccncc3)CC2)cc1`, the survival was 98%.

For `COc1ccc(NC(=O)CN2C(=O)C(C)N=C(c3ccccc3)c3ccccc32)cc1OC` (centres undefined), the survival was 116%.

As to `CCOC(=O)c1ccc(NC(=O)c2cccn(Cc3ccccc3F)c2=O)cc1`, the survival was 86%.

For the compound `Cc1cc(C)cc(-n2c(/C=C/c3cccc(F)c3)nc3ccccc3c2=O)c1`, the survival was 83%.

On to `Nc1c(C(=O)Nc2cccc(Br)c2)sc2nc3c(cc12)N1CCC3CC1`, for which the survival is 40% (active).

On to `Cc1ccccc1-n1c(/C=C/c2ccc(N(C)C)cc2)nc2ccccc2c1=O`, for which the survival was 8% (active).

Take `COC(=O)CC1=C(C(=O)OC)C2(C(=O)Nc3ccc(F)cc32)C(C#N)=C(N)O1` (centres undefined): the survival is 65%.

With `Cn1c(=O)n(C)c2cc(CNCCc3ccccc3F)ccc21`, the survival is 68%.

With `COc1cc2[nH]c(=O)n(-c3ccc(C)cc3)c(=O)c2cc1OC`, the survival was 94%.

Regarding `CCC(C(=O)Nc1ccccc1F)N1C(=O)CN=C(c2ccccc2)c2ccccc21` (centres undefined), the survival was 84%.

In the case of `C=C1N2CCC(CC2)C1(O)c1ccc(C)cc1` (centres undefined), the survival was 44% (active).

As for `O=C(COc1ccccc1Cl)N1CCN(CCc2ccccn2)CC1`, the survival was 110%.

Regarding `Cc1ccc(-n2c(/C=C\c3ccc(F)c(F)c3)nc3ccccc3c2=O)c(C)c1`, the survival is 98%.

Consider `Cc1oc(-c2ccc(Cl)cc2)nc1CN1C(=O)CN=C(c2ccccc2)c2ccccc21`, for which the survival is 49%.

Regarding `OC1CCNC2CCCCC12` (centres undefined), the survival is 94%.

As to `Nc1c(C(=O)Nc2ccc(OC(F)(F)F)cc2)sc2nc3c(cc12)N1CCC3CC1`, the survival was 99%.

`O=C(Nc1ccc(Br)cc1C(=O)c1ccccc1Cl)c1ccccc1F`: the survival was 52%.

Turning to `Cc1cccc(-n2c(CC3C(=O)Nc4ccc(C)cc43)nc3ccccc3c2=O)c1` (centres undefined), the survival was 34% (active).

For the compound `O=C(Nc1ccon1)c1cccn(Cc2cccc([N+](=O)[O-])c2)c1=O`, the survival is 102%.

As for `CC(C)(C)c1ccc(OCC(=O)Nc2ccc(Cl)cc2C(=O)c2ccccc2)cc1`, the survival was 70%.

In the case of `Cc1cccc(Cn2cccc(C(=O)Nc3cc(C)on3)c2=O)c1`, the survival was 73%.

Regarding `Cc1ccc(OCC(=O)Nc2ccc(Cl)cc2C(=O)c2ccccc2)cc1C`, the survival is 69%.

As to `CC(=O)c1ccc(NC(=O)c2sc3nc4c(cc3c2N)N2CCC4CC2)cc1`, the survival is 98%.

For the compound `COc1ccccc1CNCCc1ccccc1`, the survival was 95%.

In the case of `O=S1(=O)N(Cc2ccccc2)CCCN1Cc1cccc(Cl)c1`, the survival is 71%.

Take `Cc1cccc(-n2c(/C=C/c3c(C)[nH]c4ccccc34)nc3ccccc3c2=O)c1`: the survival is 120%.
